This note sets out measurements from PubChem BioAssay.

Values without a mark were called inactive. For some of these results: Entries with a potency or affinity are not part of this list. The source made the active and inactive calls. Unless noted, the rule behind the calls is not given here.

As a reminder, the inhibition is the drop in the measured response relative to a control, in per cent.

A short description of assay [1]: antimalarial activity against Dd2 strain (AID 2302;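 active = growth inhibition above 50% at the single 2 µM test dose, taken to imply half-maximal potency below 2 µM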;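 note: 0% = DMSO untreated growth and 100% = chloroquine plus artemisinin killed control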). Particulars: P. falciparum Dd2 in RBCs, LDH growth readout, 72 h; at 2 µM; hits give high values.
Assay [2] is described as follows: human hepatoma cell viability loss – ATP luminescence, cytotoxicity control for P. falciparum antimalarial project, primary screen (AID 2303;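 active = inhibition above 50%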;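 note: 0% = DMSO wells and 100% = digitonin-killed cells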). Particulars: HepG2 viability, 24-48 h, at 10 µM, hits give high values.
Assay [3] deals with L-lactate dehydrogenase (Plasmodium falciparum (isolate CDC / Honduras)) (UniProt Q27743). In words: PfLDH activity inhibition – cell lysate, 3D7 strain, counter-screen for P. falciparum growth inhibition project (AID 2304).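 Note: 0% = vehicle and 100% = reference inhibitor.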 Particulars: P. falciparum 3D7 crude extract, LDH APAD/NBT absorbance; at 2 µM; hits give high values. (The purpose of a counterscreen is to sort out artefacts and off-target activity.)

The nature of assay [4]: inhibition of 3D7 malaria parasite growth – strain 3D7 (AID 2306).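 Note: 0% = DMSO wells and 100% = chloroquine plus artemisinin control wells.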 The note with it: P. falciparum 3D7 erythrocytic growth, LDH absorbance, 72 h; at 2 µM; hits give high values.
Assay [5] has as its target Calcium-dependent protein kinase 1 (Plasmodium falciparum (isolate 3D7)) (UniProt P62344). As to the kind of experiment: PfCDPK1 kinase inhibitors, biochemical, TCAMS library (AID 1159585; cut-off not given, nearly all actives have IC50 up to about 0.98 µM;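 note: inhibitors leave more ATP so luminescence rises with inhibition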). Particulars: recombinant PfCDPK1, Kinase-Glo ATP depletion luminescence.
Assay [6] deals with Plasmodium falciparum protein kinase 6 (PK6, PF3D7_1337100) (UniProt Q8IDW1). As to the kind of experiment: PfPK6 kinase inhibitors, biochemical, TCAMS library (AID 1159586). Particulars: recombinant PfPK6, Kinase-Glo ATP depletion luminescence. For orientation: In Kinase-Glo more light means more ATP remaining.
Assay [7] has as its target Protein kinase 7 (PK7), Plasmodium falciparum 3D7 (PF3D7_0213400) (UniProt Q7YTF7). In words: inhibition of Plasmodium PK7 catalytic activity – biochemical, TCAMS antimalarial set, Kinase-Glo luminescence (AID 1159587). The note with it: recombinant PfPK7, Kinase-Glo ATP depletion luminescence.
Assay [8] concerns the target Calcium-dependent protein kinase 4 (Plasmodium falciparum (isolate 3D7)) (UniProt Q8IBS5). In words: PfCDPK4 kinase inhibitors, biochemical, TCAMS library (AID 1159588; cut-off not given, nearly all actives have IC50 up to about 0.91 µM). The note with it: recombinant PfCDPK4, Kinase-Glo ATP depletion luminescence.

L-lactate dehydrogenase (Plasmodium falciparum (isolate CDC / Honduras)), sequence (Q27743 whole entry, looked up): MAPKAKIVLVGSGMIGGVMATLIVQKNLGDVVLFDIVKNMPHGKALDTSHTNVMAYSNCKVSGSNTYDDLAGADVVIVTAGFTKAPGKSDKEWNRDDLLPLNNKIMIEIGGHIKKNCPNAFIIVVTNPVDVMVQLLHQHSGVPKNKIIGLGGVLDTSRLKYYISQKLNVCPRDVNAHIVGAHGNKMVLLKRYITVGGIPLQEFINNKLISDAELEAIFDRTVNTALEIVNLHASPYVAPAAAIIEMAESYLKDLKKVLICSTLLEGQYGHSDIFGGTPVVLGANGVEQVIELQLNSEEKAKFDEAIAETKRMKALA
Plasmodium falciparum protein kinase 6 (PK6, PF3D7_1337100), sequence (Q8IDW1 1-305): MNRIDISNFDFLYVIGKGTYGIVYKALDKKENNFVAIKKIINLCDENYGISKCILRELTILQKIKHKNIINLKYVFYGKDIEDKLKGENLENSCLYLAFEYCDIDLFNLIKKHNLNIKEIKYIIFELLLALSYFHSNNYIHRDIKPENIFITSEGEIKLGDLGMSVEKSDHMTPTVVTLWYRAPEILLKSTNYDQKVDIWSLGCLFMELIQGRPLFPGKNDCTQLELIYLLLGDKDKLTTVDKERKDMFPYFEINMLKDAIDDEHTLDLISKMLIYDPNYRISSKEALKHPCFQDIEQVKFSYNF
Protein kinase 7 (PK7), Plasmodium falciparum 3D7 (PF3D7_0213400), sequence (Q7YTF7 1-343): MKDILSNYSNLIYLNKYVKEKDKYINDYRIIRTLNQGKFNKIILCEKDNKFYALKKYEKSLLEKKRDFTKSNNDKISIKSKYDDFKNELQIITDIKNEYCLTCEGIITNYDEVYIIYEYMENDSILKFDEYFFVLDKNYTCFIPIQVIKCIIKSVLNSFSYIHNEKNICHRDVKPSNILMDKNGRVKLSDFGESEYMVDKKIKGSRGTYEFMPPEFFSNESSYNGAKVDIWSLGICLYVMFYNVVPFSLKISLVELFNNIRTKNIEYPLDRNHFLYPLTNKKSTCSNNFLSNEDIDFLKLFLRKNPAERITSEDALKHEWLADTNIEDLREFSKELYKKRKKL
Calcium-dependent protein kinase 1 (Plasmodium falciparum (isolate 3D7)), sequence (P62344 whole entry, looked up): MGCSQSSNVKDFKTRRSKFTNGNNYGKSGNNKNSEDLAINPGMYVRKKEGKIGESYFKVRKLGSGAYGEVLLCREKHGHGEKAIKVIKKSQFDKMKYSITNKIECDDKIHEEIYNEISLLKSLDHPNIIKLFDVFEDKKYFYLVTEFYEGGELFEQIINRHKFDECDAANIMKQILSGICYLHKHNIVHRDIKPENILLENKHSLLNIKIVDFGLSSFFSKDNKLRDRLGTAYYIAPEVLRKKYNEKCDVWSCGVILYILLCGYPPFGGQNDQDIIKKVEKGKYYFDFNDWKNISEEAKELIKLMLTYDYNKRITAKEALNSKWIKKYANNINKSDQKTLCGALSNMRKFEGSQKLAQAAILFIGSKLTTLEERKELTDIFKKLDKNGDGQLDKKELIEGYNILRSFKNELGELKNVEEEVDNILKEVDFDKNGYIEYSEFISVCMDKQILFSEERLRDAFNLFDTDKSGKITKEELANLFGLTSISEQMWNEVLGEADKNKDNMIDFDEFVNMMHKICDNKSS
Calcium-dependent protein kinase 4 (Plasmodium falciparum (isolate 3D7)), sequence (Q8IBS5 whole entry, looked up): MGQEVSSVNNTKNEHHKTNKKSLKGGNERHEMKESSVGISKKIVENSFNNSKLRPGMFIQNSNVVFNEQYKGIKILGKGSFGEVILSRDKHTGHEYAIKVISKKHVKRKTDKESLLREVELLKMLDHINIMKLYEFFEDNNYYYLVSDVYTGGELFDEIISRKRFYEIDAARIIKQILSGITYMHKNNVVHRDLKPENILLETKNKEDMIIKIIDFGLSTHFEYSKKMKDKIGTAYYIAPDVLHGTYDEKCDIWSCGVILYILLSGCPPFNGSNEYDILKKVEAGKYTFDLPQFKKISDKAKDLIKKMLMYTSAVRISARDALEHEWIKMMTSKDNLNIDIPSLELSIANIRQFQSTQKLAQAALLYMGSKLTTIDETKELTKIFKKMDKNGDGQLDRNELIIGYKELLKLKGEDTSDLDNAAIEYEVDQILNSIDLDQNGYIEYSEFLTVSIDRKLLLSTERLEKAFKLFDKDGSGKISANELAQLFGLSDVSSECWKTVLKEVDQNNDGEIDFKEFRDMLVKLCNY

As to `CC[C@H](C)CNC(=O)c1cccc(-c2ccc(CN3CCC(N4CCCC4)CC3)cc2)n1`, the growth inhibition in assay [1] is 82% (active); in assay [4], 101% (active). For the same molecule, the inhibition is 41% in assay [2] and -2% in assay [3]. For the same molecule, the result in assay [5], in assay [6], in assay [7] and in assay [8] was inactive.

As for `CN1CCC(C(=O)N(Cc2ccc(-c3ccc(CNCCc4ccc(S(C)(=O)=O)cc4)cn3)cc2)Cc2ccc3c(c2)OCO3)CC1`, the growth inhibition in assay [1] is 51% (active); in assay [4], 91% (active). The inhibition in assay [2] is 16%; in assay [3], -3%. In addition, the outcome in assay [5], in assay [6], in assay [7] and in assay [8] was inactive.

With `NCc1ccc(CNCc2ccc(-c3ccc(-c4nc5ccc(F)cc5[nH]4)cc3)cc2)cc1`, the figures for the growth inhibition in assay [1] and in assay [4] were 99% (active) and 100% (active), respectively. Besides, the inhibition in assay [2] was 12%; in assay [3], -3%. For the same molecule, the result in assay [5], in assay [6], in assay [7] and in assay [8] was inactive.

Consider `O=C(NC1CC1)c1cnc(N2CCC(Oc3ccc(Cl)cc3)CC2)c(Cl)c1`, for which the growth inhibition in assay [1] was 75% (active); in assay [4], 86% (active). Besides, the inhibition in assay [2] was 12%; in assay [3], -5%. For the same molecule, the result in assay [5], in assay [6], in assay [7] and in assay [8] was inactive.

Consider `COc1ccc(-c2ccc(CNCc3ccc(F)cc3)cc2)cc1S(=O)(=O)NCCN1CCCC1`, for which the growth inhibition is 33% in assay [1] and 98% (active) in assay [4]. The inhibition is 24% in assay [2] and 3% in assay [3]. Further, the outcome in assay [5], in assay [6], in assay [7] and in assay [8] was inactive.

On to `O=C(CC1NC(=O)c2ccccc21)Nc1ccc(-c2cccc(-c3nc4ccc(C(F)(F)F)cc4[nH]3)c2)cc1` (stereo not given), for which the growth inhibition in assay [1] was 36%; in assay [4], 95% (active). The inhibition was 69% (active) in assay [2] and -4% in assay [3]. Also, the outcome in assay [5], in assay [6], in assay [7] and in assay [8] was inactive.

As for `CNCCNCc1ccc(-c2ccc(-c3nc4c(C)cccc4[nH]3)cc2)cc1`, the growth inhibition in assay [1] is 79% (active); in assay [4], 96% (active). The figures for the inhibition in assay [2] and in assay [3] were 19% and -5%, respectively. Further, the result in assay [5], in assay [6], in assay [7] and in assay [8] was inactive.

In the case of `COc1cc(NC(=O)CCCCCCCN2CCN(C)CC2)c2ncccc2c1`, the results for the growth inhibition in assay [1] and in assay [4] were 83% (active) and 95% (active), respectively. Also, the inhibition was 2% in assay [2] and 1% in assay [3]. The outcome in assay [5], in assay [6], in assay [7] and in assay [8] was inactive.

As to `c1ccc(-c2cc(NCCCn3ccnc3)nc(-c3cccnc3)n2)cc1`, the growth inhibition is 6% in assay [1] and 84% (active) in assay [4]. Besides, the inhibition in assay [2] is 15%; in assay [3] it was 0%. The outcome in assay [5], in assay [6], in assay [7] and in assay [8] was inactive.

Consider `O=C(c1ccc(O)c(-c2cc(Cl)cc(Cl)c2)c1)N1CCCC1`, for which the growth inhibition in assay [1] is 57% (active); in assay [4] it was 90% (active). Also, the values for the inhibition in assay [2] and in assay [3] were 3% and -6%, respectively. For the same molecule, the result in assay [5], in assay [6], in assay [7] and in assay [8] was inactive.

Turning to `COc1ccc2nccc(N3CCC(CCNCc4cc5c(cn4)OCCO5)CC3)c2n1`, the results for the growth inhibition in assay [1] and in assay [4] were 101% (active) and 100% (active), respectively. Also, the inhibition in assay [2] was 18%; in assay [3], 7%. In addition, the result in assay [5], in assay [6], in assay [7] and in assay [8] was inactive.

On to `O=C(Nc1ccc(-c2cccc(-c3nc4ccc(F)cc4[nH]3)c2)cc1)Nc1ccc(F)c(F)c1F`, for which the growth inhibition was 98% (active) in assay [1] and 100% (active) in assay [4]. The inhibition is 70% (active) in assay [2] and 3% in assay [3]. For the same molecule, the result in assay [5], in assay [6], in assay [7] and in assay [8] was inactive.

As for `CC[C@H](C)CNC(=O)c1ccnc(-c2cccc(CN3CCC(N4CCCC4)CC3)c2)c1`, the figures for the growth inhibition in assay [1] and in assay [4] were 12% and 97% (active), respectively. Moreover, the inhibition in assay [2] is -8%; in assay [3], -2%. Further, the outcome in assay [5], in assay [6], in assay [7] and in assay [8] was inactive.

In the case of `COc1cc(Cc2cnc(N)nc2N)ccc1OCc1cccc(Oc2ccccc2)c1`, the growth inhibition in assay [1] was 21%; in assay [4] it was 84% (active). Also, the inhibition is 18% in assay [2] and 0% in assay [3]. Besides, the result in assay [5], in assay [6], in assay [7] and in assay [8] was inactive.

Turning to `Cc1ccc(C(=O)Nc2ccc(C)c(OC3CCN(Cc4ccco4)C3)c2)cc1` (stereo not given), the growth inhibition in assay [1] was 49%; in assay [4], 90% (active). Further, the inhibition in assay [2] is 10%; in assay [3], 3%. In addition, the result in assay [5], in assay [6], in assay [7] and in assay [8] was inactive.

Take `O=C(Nc1cccc(CCNCc2ccccc2)c1)Nc1cccc2ccccc12`: the growth inhibition in assay [1] is 8%; in assay [4] it was 102% (active). The inhibition in assay [2] is 13%; in assay [3] it was 1%. In addition, the result in assay [5], in assay [6], in assay [7] and in assay [8] was inactive.

On to `CCOc1cc(CC)ccc1C1CCN(CCN2CCC(CNC(=O)c3ccc(-c4ccc(C#N)cc4)cc3)CC2)CC1`, for which the growth inhibition in assay [1] was 100% (active); in assay [4] it was 89% (active). For the same molecule, the inhibition in assay [2] is 53% (active); in assay [3], 5%. Also, the result in assay [5], in assay [6], in assay [7] and in assay [8] was inactive.

Turning to `Cc1noc(C)c1-c1ccc2c(Nc3ccc(C(F)(F)F)cc3)c(C(N)=O)cnc2c1`, the growth inhibition in assay [1] is 95% (active); in assay [4], 100% (active). Further, the inhibition in assay [2] is 1%; in assay [3], 6%. Further, the result in assay [5], in assay [6], in assay [7] and in assay [8] was inactive.

With `COc1cc2ncnc(Nc3ccc(OCc4ccccc4)c(OCc4ccccc4)c3)c2cc1OC`, the figures for the growth inhibition in assay [1] and in assay [4] were 57% (active) and 100% (active), respectively. In addition, the figures for the inhibition in assay [2] and in assay [3] were 4% and -1%, respectively. Also, the outcome in assay [5], in assay [6], in assay [7] and in assay [8] was inactive.

Consider `O=C(/C=C/c1ccc(Cl)cc1Cl)N1CCC(CCN2CCC(c3c[nH]c4ccccc34)CC2)CC1`, for which the results for the growth inhibition in assay [1] and in assay [4] were 37% and 98% (active), respectively. In addition, the inhibition was 94% (active) in assay [2] and -6% in assay [3]. In addition, the result in assay [5], in assay [6], in assay [7] and in assay [8] was inactive.
